From PubChem BioAssay
Rows were chosen to be rich in hits. Some 21% of all compounds tested hit in one or more screens of this group.
Pf growth 96h: P. falciparum growth inhibition at 96 hours; AID 504834; actives 6.9% (n = 320,000); P. falciparum luciferase reporter growth, 96 h; Potency, µM (highest dose often 28.7 µM), inactives show at the highest dose activity change, negative = inhibition, most hits filed as inhibitors; further: potency means the concentration at half of the fitted maximal effect; on the % scale 0 is the no-effect control and ±100 the full control effect
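Luminescence readout: decreased luciferase signal marks inhibited growth of reporter-expressing P. falciparum in infected red cells (2% hematocrit, 0.05% parasitemia final), exposed to compound two generations (96 h, 37 C, 5% CO2).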
Shiga toxin inh: blocks Shiga toxin action in Vero cells. Vero cells, Shiga toxin protein synthesis inhibition reporter. inhibition, % at 38.7 µM. actives 9.2% (n = 290,000). AID 2315; in the data active means inhibition mostly above about 28%, no sharp cut-off; inactive means mostly below about 43%; further: 0% is about no effect
Pf growth 48h: P. falciparum growth inhibition at 48 hours (one generation) | actives 5.9% (n = 310,000) | P. falciparum luciferase growth in erythrocytes, 48 h | Potency, µM (series often up to 28.7 µM), without a hit: top-dose activity change, negative = inhibition, actives largely listed as inhibitors; further: potency means the concentration at half of the fitted maximal effect; on the % scale 0 is the no-effect control and ±100 the full control effect
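In quantitative HTS format, infected erythrocytes bearing luciferase-reporter parasites were treated for a single generation at 37 C. Luminescence after adding detection reagent served as the growth measure.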
NS1 inh: blocks influenza NS1 protein function. Potency, µM (series often up to 46.1 µM), inactives show at the highest dose activity, positive = more growth. actives 0.4% (n = 270,000); calls by dose curve; further: potency means the concentration at half of the fitted maximal effect; actives are rising curves; nearly all actives have a fitted effect of over 50% in size
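Read-out: OD600 growth recovery of NS1-expressing budding yeast. Cells grown overnight at 30C in -URA glucose medium, washed, resuspended and diluted 1:100 in 2% galactose assay medium, pH 6.0. Same strain lacking NS1 served as positive control.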
Cycloheximide cs: counter-screen hit for Shiga toxin inhibitors, cycloheximide; cell reporter, cycloheximide protein synthesis inhibition counterscreen; max response, %; actives 12% (n = 300,000); AID 2314; in the data active means max response mostly above about 13%, no sharp cut-off; inactive means mostly below about 14%; further: read at 38.3 µM for the half of the compounds with a filed dose; 0% is about no effect
The depositor's hits bear a star; i = inactive; ? = inconclusive; · = no result shown; + = active, no number; [ ] = another dose, or the depositor's remark. Unless noted, the call rests on the fitted dose curve; in most records, active means well fitted inhibition curve with a large enough effect; inconclusive means small, poorly fitted or top-dose-only effect, or another doubt; inactive means no such curve, though single readings can be large or run the other way.

SMILES	Pf growth 96h	Shiga toxin inh	Pf growth 48h	NS1 inh	Cycloheximide cs
Cc1ccc(S(=O)(=O)N2CCN(C(=O)CC(C)C)CC2)cc1	32.0%	80.9*	165.2%	-2.2%	31.8*
CC1CCN(c2nc3ccccc3nc2C(C#N)C(=O)NC2CCCCC2)CC1 (stereo not given)	8.0%[5.75 µM]	-4.8	-6.6%	-12.4%	9.5
COc1cc2[nH]c(=S)nc(NC3CCCC3)c2cc1OC	83.4%	-8.1	?	·	1.1
CCCc1cc(=O)[nH]c(/N=C(/NC(=O)c2ccccc2)Nc2ccc3c(c2)OCCO3)n1	·	·	·	-5.4%	·
CCN(CC)c1ccc(CC2C(=O)N(C)C(=O)N(C)C2=O)cc1	14.7%	-7.6	?	-14.6%	-2.7
CN(C)C(=O)c1ccc(NC(=O)c2ccccc2SCC(=O)N2CCCC2)cc1	-18.3%	·	-5.4%	·	·
Cc1ccc(C(=O)/C=C\NCc2ccccc2)cc1	42.7%	86.0*	21.2%	-38.7%	74.6*
O=c1oc2ccccc2c2oc3cc(O)c(O)cc3c12	70.8%	26.1*	32.2%	13.9%	24.5*
O=C(CSCc1ccco1)N1CCc2ccccc21	?	105.2*	122.9%	-3.3%	39.5*
N/C(=N\OC(=O)c1ccc(Cl)cc1)c1nonc1N	43.0%	78.5*	36.7%	-8.3%	44.3*
CC(Oc1ccc(C(=O)c2ccc(F)cc2)cc1)C(=O)N1CCOCC1 (stereo not given)	8.9%	·	-16.2%	·	·
CCCCCCC[n+]1ccc(-c2cc[n+](CCCCCCC)cc2)cc1	0.329µM*	-1.8	0.415µM*	-8.7%	-1.5
O=C(NCCCNC(=O)c1ccco1)c1ccc(Cl)cc1	-0.2%	85.5*	51.6%	3.5%	31.5*
Cc1ccccc1Nc1nnc(SCC(=O)c2c(N)n(C)c(=O)n(C)c2=O)s1	?	-0.8	5.22µM*	·	5.4
CCOC(=O)c1cccc(NC(=O)c2cccnc2)c1	105.9%	15.5	12.6%	-61.9%	11.1
Cc1nc2c([nH]c3ccccc32)c(=O)n1N	?	88.2	54.9%	·	27.8*
COc1cccc(/C=N/NC(=O)CCCC(=O)Nc2ccc(Br)cc2)c1	-6.8%	10.7	15.1%	-0.6%	0.0
Cc1cc(C)c(-c2c(O)c3c(n(C)c2=O)CC(C)(C)CC3=O)c(C)c1	5.86µM*	-4.4	?	-23.4%	-2.7
CSc1ccc(Cl)c(C(=O)Nc2ccc(C)cn2)c1	2.1%	35.6	24.2%	-1.7%	24.6*
COc1cc(NC(=O)c2ccccc2F)ccc1NC(=O)c1ccccc1Cl	71.8%	16.9	5.0%	·	10.5
CC1CCCN(C(=O)CSc2nnc(-c3c[nH]c4ccccc34)o2)C1 (stereo not given)	?	71.6	·	-14.7%	34.7*
Cc1ccc(NC(=O)CN2C(=O)S/C(=C\c3ccccn3)C2=O)cc1C	10.4µM*	-5.2	-13.4%	7.1%	0.8
N=C1C(c2ccccc2)=C(O)CN1c1ccccc1	-23.8%	-15.9	1.9%	-0.2%	1.8
COC(=O)c1ccc2c(c1)NC1=C(C(=O)CC(C)(C)C1)C(c1ccncc1)N2 (stereo not given)	-59.6%	83.6*	29.9%	-5.6%	42.2*
O=C1CC(C(=O)N2CCC(N3CCC(C(=O)NC4CC4)CC3)CC2)c2ccccc21 (stereo not given)	?	1.4	?	11.3%	-2.0
SMILES	Pf growth 96h	Shiga toxin inh	Pf growth 48h	NS1 inh	Cycloheximide cs
COc1cc(/C=C/c2ccc(O)cc2)cc(OC)c1	·	83.6*	·	·	55.8*
O=C(NCCC1=CCCCC1)c1ccc(F)cc1	-17.6%	+	179.3%	-26.1%	39.1*
CNC(=O)c1ccsc1NC(=O)c1ccc(Cl)s1	11.3%	-4.4	·	-30.0%	-2.7
O=C(CCN=C1NS(=O)(=O)c2ccccc21)N1CCc2ccccc2C1	?	15.1	15.8%	·	11.7
C/C(=N\Nc1cccc(Cl)c1)c1ccncc1	-14.7%	31.3	-0.2%	-29.9%	24.1*
CCNC(=O)/C(C#N)=C/c1c(N2CCCCCC2)nc2ccccn2c1=O	?	-8.2	?	3.9%	-3.7
COc1cccc(CNC(=O)[C@H](CCSC)NC(=O)N2CCn3c2nc2ccccc23)c1	-28.4%	-7.2	?	-16.9%	-6.8
CC(C)CCNC(=O)[C@H](CC(C)C)NC(=O)[C@H]1O[C@@H]1C(=O)O	2.08µM*	-2.9	3.7µM*	2.2%	-2.4
CN(C)c1cccc2c(C=C(C#N)C#N)ccc(N(C)C)c12	0.5%	-4.9	-14.8%	10.5%	-1.6
CC(SC1=NCCS1)C(=O)Nc1nnc(-c2ccc(F)cc2)s1 (stereo not given)	-3.6%	33.8	6.9%	5.3%	5.6
Cc1ccsc1/C=N/NC(=O)c1ccc2c(c1)OCCO2	20.0%	22.9	161.3%	-38.1%	22.8*
O=C(NNC(=S)Nc1ccc(Cl)c(Cl)c1)c1cccc([N+](=O)[O-])c1	25.2%	9.6	3.2%	-32.5%	1.9
CCCCNC(=O)c1cn(CC(C)C)c(=O)c2c1c1ccccc1n2C	3.3%	3.4	?	?	-2.1
CCCCOc1ccc(-c2csc(N)n2)cc1[N+](=O)[O-]	?	127.2*	189.0%	-55.6%	86.5*
Cc1ccc(C(=O)OCC(=O)N(C)c2c(N)n(Cc3ccccc3)c(=O)[nH]c2=O)s1	14.2%	·	5.7%	·	·
Cc1cc(=O)oc2c(C)c(OCC(=O)N3CCC(C(=O)O)CC3)ccc12	41.3%	8.1	3.8%	7.3%	-2.0
CC(/C=C/C(=O)c1ccc(C)cc1)=C\c1ccccc1	156.4%	22.0	79.9%	-6.8%	17.7*
COc1ccc(NC(=O)CC2C(=O)N(CCc3ccccc3)C(=S)N2Cc2cccnc2)cc1 (stereo not given)	13.1µM*	-7.1	11.7µM*	-33.4%	-3.7
c1ccc2oc(NC3=NCN(CC4CCCO4)CN3)nc2c1 (stereo not given)	·	81.4*	112.1%	4.2%	28.7*
O=[N+]([O-])c1cc(-c2nc(-c3ccncc3)no2)cc([N+](=O)[O-])c1	1.85µM*	1.6	?	-20.0%	-2.9
COc1ccc(C2=NOC(Cn3c(Cc4ccc(Cl)cc4)nc4c3c(=O)n(C)c(=O)n4C)C2)cc1 (stereo not given)	13.1µM*	3.9	-8.6%	-62.8%	-1.8
CCOc1ccc(CNC(=S)N/N=C\c2ccc([N+](=O)[O-])cc2)cc1	?	9.4	13.1µM*	4.5%	11.7*
C=CCNC(=O)/C(C#N)=C/c1c(N(Cc2ccccc2)Cc2ccccc2)nc2ccccn2c1=O	9.28µM*	12.7	5.22µM*	?	5.0
O=C(CCN1CCN(C(=O)c2ccccc2)CC1)c1ccc(Br)cc1	?	-2.5	?	7.4%	-0.2
CCSc1nnc(-c2cnn(-c3ccccc3)c2-n2cccc2)n1C	·	7.9	10.4µM*	-75.2%	-4.6
NCCCNCCCCNCCCNC(=O)CCc1ccc(O)cc1	·	i	·	·	-3.2
O=C(N/N=C\c1ccc(Cl)cc1Cl)c1sccc1-n1cccc1	?	17.8	-19.1%	3.7%	0.8
COCCCN(C(=O)Nc1ccccc1)C(C)c1ccncc1 (stereo not given)	15.2%	-5.3	·	-10.4%	-5.9
